The source of these data is PubChem BioAssay (NCI).

“And” between values parts separate entries of the source, which are not always exact repeats. Identical values can stand only once. The panel holds about 79,000 compounds, 15% with a hit somewhere; the sample as a whole holds those more often. The source holds several records for some structures; these can differ, active in one and inactive in another. The source made the active and inactive calls. Cut-off read from the data, not from the text of the source: active = growth inhibition above about 70%; inactive = the rest.

Assay [1] can be described thus: NCI Yeast Anticancer Drug Screen. Data for the rad50 strain (AID 155).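 Note: 0% = growth of vehicle-only cultures of the same strain.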 Conditions: S. cerevisiae rad50 strain growth inhibition; at 50.0 µM; stronger effect = higher value. In outline:
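Yeast carrying a defined DNA repair defect were exposed to test compounds, and growth was compared with vehicle-treated controls to give percent inhibition.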

Assay [2] is described as follows: NCI Yeast Anticancer Drug Screen. Data for the mec2-1 strain (AID 157). Conditions: S. cerevisiae mec2-1 strain, at 50.0 µM, stronger effect = higher value. The gist of the method:
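Growth inhibition is read against vehicle-treated controls after compound exposure of the mec2-1 yeast strain, which is defective in DNA damage repair or cell cycle control.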

The nature of assay [3]: NCI Yeast Anticancer Drug Screen. Data for the sgs1 mgt1 strain (AID 161).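 Note: 0% = growth of cultures given vehicle only.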 To be noted: S. cerevisiae sgs1 mgt1 strain, at 50.0 µM, stronger effect = higher value. In outline:
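Compounds are added to genetically altered yeast, and growth is compared with cultures given vehicle alone to give percent inhibition.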

Assay [4] can be described thus: NCI Yeast Anticancer Drug Screen. Data for the cln2 rad14 strain (AID 165).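 Note: 0% = growth equal to vehicle treated cultures.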 To be noted: S. cerevisiae cln2 rad14 strain, at 50.0 µM, stronger effect = higher value. In outline:
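Growth inhibition, relative to vehicle-treated controls, is the read-out. The test organism is a yeast strain with defined genetic alterations, cln2 rad14.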

Assay [5] can be described thus: NCI Yeast Anticancer Drug Screen. Data for the bub3 strain (AID 167). Conditions: S. cerevisiae bub3 mutant strain, at 50.0 µM, stronger effect = higher value. The gist of the method:
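Compounds were applied to a genetically altered yeast strain carrying a cell-cycle control defect. Growth inhibition was scored against vehicle-treated controls.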

A short description of assay [6]: NCI Yeast Anticancer Drug Screen. Data for the mlh1 rad18 strain (AID 175). Conditions: S. cerevisiae mlh1 rad18 strain growth inhibition; at 50.0 µM; stronger effect = higher value. The gist of the method: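 Cells of a genetically altered yeast strain, deficient in DNA damage repair, were treated with compound. Their growth was then compared with that of vehicle-treated cultures to give inhibition.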

Consider `CCCCCCCC[As](=O)(O)CCCCCCCC`, for which the growth inhibition is -2.95% (inactive) in assay [1]; -0.3% (inactive) in assay [2]; 20.9% (inactive) in assay [3]; -6.85% (inactive) in assay [4]; -0.7% (inactive) in assay [5]; -10.2% (inactive) in assay [6].
In the case of `CC[n+]1cccc2ccccc21`, the growth inhibition was -0.45% (inactive) and 56.5% (inactive) in assay [1]; -6.7% (inactive) and 60.2% (inactive) in assay [2]; -6.7% (inactive) and 73.5% (active) in assay [3]; -11.2% (inactive) and 5.65% (inactive) in assay [4]; -4.9% (inactive) and 20.5% (inactive) in assay [5]; -25.2% (inactive) and 66.7% (inactive) in assay [6].
Regarding `O=C([O-])c1ccccc1Nc1ccccn1.O=C([O-])c1ccccc1Nc1ccccn1.[Ni+2]`, the growth inhibition in assay [1] is -15% (inactive); in assay [2] it was -12.4% (inactive); in assay [3] it was -15.6% (inactive); in assay [4], 8.15% (inactive); in assay [5], -16.8% (inactive); in assay [6] it was -9.85% (inactive).
Consider `O=C(Nc1ccc(O)cc1)c1c(O)[nH]c(=S)[nH]c1=O`, for which the growth inhibition in assay [1] is -11.7% (inactive); in assay [2] it was -13.1% (inactive); in assay [3], 6.25% (inactive); in assay [4] it was -56.5% (inactive); in assay [5], 1.7% (inactive); in assay [6] it was 4.65% (inactive).
Consider `COC(=O)/C=C/[C@@H]1[C@H](C)N1S(=O)(=O)c1ccc(C)cc1` (stereo partly drawn), for which the growth inhibition was -9.7% (inactive) in assay [1]; -11.3% (inactive) in assay [2]; 11.7% (inactive) in assay [3]; 6.95% (inactive) in assay [4]; 13.9% (inactive) in assay [5]; -23.5% (inactive) in assay [6].
Regarding `CCCCC(CC)C(=O)NC(N)=O` (stereo not drawn), the growth inhibition in assay [1] was 6.7% (inactive); in assay [2], -20.1% (inactive); in assay [3], -5.35% (inactive); in assay [4], -22.4% (inactive); in assay [5] it was -12.2% (inactive); in assay [6], 4.1% (inactive).
With `CCOC(=O)C(=O)CC(=O)[C@H]1CC[C@H]2[C@@H]3CC[C@@H]4C[C@H](O)CC[C@]4(C)[C@H]3C(=O)C[C@]12C`, the growth inhibition in assay [1] is 30.6% (inactive); in assay [2] it was 15.3% (inactive); in assay [3], 40.8% (inactive); in assay [4] it was 37.5% (inactive); in assay [5], -3.8% (inactive); in assay [6], 34.7% (inactive).
On to `CCN(CC)c1cc[c]([Hg][O]C(C)=O)cc1`, for which the growth inhibition in assay [1] is 99.2% (active); in assay [2], 99% (active); in assay [3] it was 99.5% (active); in assay [4], 99.2% (active); in assay [5] it was 99% (active); in assay [6], 99.2% (active).
